Compounds with a hit are over-represented: about 0.9% of the library has one in this group of screens.
TR-FRET SRC-2 ct – TR-FRET signal artefacts, primary screen, artefact control for PPARgamma SRC-2 agonist project, biochemical; AID 1049, 2008; hit rate 0.4% among 200,000; TR-FRET artefact counter-screen; active compounds read high; TR-FRET ratio at 8 µM
SRC1 TRFRET art – TR-FRET detection interference compounds, primary screen, artefact control for PPARgamma SRC-1 recruitment agonists, biochemical, TR-FRET emission ratio; TR-FRET detection artefact counter-screen; active compounds read high; TR-FRET ratio at 8 µM; hit rate 0.34% among 99,000; in the data active = TR-FRET ratio above about 2300
SRC3 TRFRET art – TR-FRET detection interference compounds, artefact control for PPARgamma SRC-3 recruitment agonists, biochemical, TR-FRET ratio; hit rate 0.39% among 99,000; TR-FRET artefact counter-screen, PPARgamma/SRC-3 format; active compounds read high; TR-FRET ratio at 8 µM
PPARg SRC-2 ag – agonists of PPARg-SRC-2 recruitment, primary screen, biochemical, HTS; Peroxisome proliferator-activated receptor gamma (Homo sapiens), P37231; PPARgamma LBD-SRC-2 recruitment; activation, % at 8 µM; hit rate 0.34% among 200,000; in the data active = activation above about 22%;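 also: 0% = vehicle and 100% = reference agonist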
PPARg SRC-3 ag – PPARgamma agonists recruiting SRC-3 coactivator, primary screen, biochemical; biochemical PPARgamma/SRC-3 coactivator recruitment assay; activation, % at 8 µM; hit rate 0.26% among 200,000; AID 731, 2007; in the data active = activation above about 23%;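 also: 0% = DMSO and 100% = reference agonist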
PPARg SRC-1 ag – PPARgamma agonists recruiting SRC-1 coactivator, primary screen, biochemical | PPARgamma-SRC-1 coactivator recruitment biochemical assay | Peroxisome proliferator-activated receptor gamma (Homo sapiens), P37231 | hit rate 0.41% among 200,000 | activation, % at 8 µM; in the data active = activation above about 19%;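 also: 0% = DMSO and 100% = reference agonist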
PPARg SRC2 conf – agonists of PPARgamma SRC-2 coactivator recruitment, confirmation, biochemical, HTS | activation, % at 8 µM | shares compounds with PPARg SRC-3 ag | biochemical SRC-2 recruitment by PPARgamma | hit rate 52% among 790; in the data active = activation above about 22%;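 also: 0% = vehicle alone and 100% = reference agonist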
PPARg SRC1 conf – PPARgamma agonists recruiting SRC-1 coactivator, confirmation, biochemical; shares compounds with PPARg SRC-3 ag; PPARgamma–SRC-1 coactivator recruitment biochemical assay; activation, % at 8 µM; hit rate 43% among 790; AID 1300, 2008; in the data active = activation above about 20%;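 also: 0% = vehicle wells and 100% = reference agonist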
PPARg SRC3 conf – PPARgamma-driven SRC-3 coactivator recruitment agonists, confirmation, biochemical; shares compounds with PPARg SRC-3 ag; biochemical PPARgamma-SRC-3 coactivator recruitment, agonist mode; activation, % at 8 µM; hit rate 29% among 790; AID 1301, 2008; in the data active = activation above about 24%;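 also: 0% = vehicle wells and 100% = reference agonist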
The depositor's hits bear a star; . = no result shown. Rule as the data show it, unless noted: active = TR-FRET ratio above about 2000; inactive = the rest.

SMILES | TR-FRET SRC-2 ct | SRC1 TRFRET art | SRC3 TRFRET art | PPARg SRC-2 ag | PPARg SRC-3 ag | PPARg SRC-1 ag | PPARg SRC2 conf | PPARg SRC1 conf | PPARg SRC3 conf
Cn1cc(SCC(=O)Nc2ccc3c(c2)OCO3)c2ccccc21 | 1634 | . | . | -3.5 | -6.6 | -2.2 | . | . | .
CCn1c(=O)cc(SCC(=O)Nc2ccc3c(c2)OCCO3)c2ccccc21 | 3434* | . | . | 84.9* | 92.3* | 68.6* | 65.0* | 45.7* | 43.4*
COc1ccc(NC(C)C(=O)N/N=C/c2ccccc2OCc2cccc(Br)c2)cc1 (stereo not drawn) | 1675 | 1922 | 1450 | 7.6 | 36.7* | 22.4* | 6.2 | 23.8* | 22.1
O=C(CCn1c(=S)oc2ccccc21)Nc1ccc(F)cc1 | 1550 | 1871 | 1616 | -0.1 | 1.5 | 7.3 | . | . | .
Cn1ccnc1SCC(=O)Nc1cccc(S(=O)(=O)N2CCCCCC2)c1 | 1896 | 1996 | 1653 | 6.1 | 5.8 | 6.7 | . | . | .
Cn1cccc1C(=O)NC(=O)COC(=O)c1ccccc1Sc1ccccc1C#N | 3090* | . | . | 21.8* | 29.3* | 24.1* | 19.2 | 19.2 | 9.8
O=C1CSC2=NCN(c3ccc4c(c3)OCO4)CN12 | 1524 | . | . | -8.0 | -5.3 | 1.9 | . | . | .
CCN(CC)S(=O)(=O)c1ccc2oc(C(=O)Nc3ccc(OC)cc3OC)c(C)c2c1 | 1691 | . | . | 12.6 | -10.1 | 18.9* | -0.1 | 3.0 | 1.7
COc1ccc2c(c1)O[C@@H](c1cccc(C(F)(F)F)c1)[C@H](OC(=O)N[C@H]1CCCc3ccccc31)C2=O | 1831 | 1778 | 1457 | 24.5* | 0.9 | 10.2 | 1.5 | 5.7 | -0.1
CCOc1cc(CNc2ccc(N(C)C)cc2)cc(Br)c1OCC(=O)NC(C)(C)C | 3290* | . | . | 123.4* | 127.8* | 55.4* | 3.5 | 0.3 | 2.7
Cc1cc(NC(=O)CSc2nc3cc(Cl)ccc3s2)no1 | 1623 | . | . | 3.0 | 18.6 | -0.3 | . | . | .
CCCC(C)NC(=O)c1ccc(OCc2ccc(Cl)cc2)c(OC)c1 (stereo not drawn) | 1657 | 2154 | 1723 | 23.1* | 57.0* | 62.2* | 30.9* | 55.6* | 48.1*
NC(CSCc1cccc(Br)c1)C(=O)O (stereo not drawn) | 1612 | 1902 | 1582 | 7.0 | 5.5 | -3.3 | . | . | .
O=C1c2ccccc2-c2cccc(NS(=O)(=O)c3ccc(C(F)(F)F)cc3)c21 | 1656 | . | . | 11.2 | 30.9* | 12.5 | 24.0* | 21.7* | 14.4
C#CCn1cc(/C=N/Nc2nc3ccccc3[nH]2)c2ccccc21 | 1820 | 2389* | 1807 | 29.9* | 12.8 | 14.8 | 7.1 | 11.0 | 7.6
Cc1ccc(NC(=O)CCn2c(=S)oc3ccccc32)cc1 | 1795 | 2071 | 1728 | 11.9 | 6.7 | 21.9* | 3.0 | -1.5 | 1.2
O=C(c1ccccc1)c1n[nH]c(-c2ccccc2)cc1=O | 1523 | 1492 | 1426 | 4.2 | -1.5 | -1.3 | . | . | .
CCOC(=O)C1CCN(C(=O)CSc2cc(=O)n(CC)c3ccccc23)CC1 | 2661* | . | . | 53.3* | 61.9* | 44.0* | 39.7* | 26.9* | 27.2*
COc1ccc(-n2nc3c(c2NC(=O)c2ccc(S(=O)(=O)N4CCOCC4)cc2)CS(=O)(=O)C3)cc1 | 1544 | 1754 | 1659 | -2.2 | -7.7 | 8.5 | . | . | .
Cc1ccc(C)c(CN2C(=O)C3CCCN3c3ccc(C#N)cc32)c1 (stereo not drawn) | 1692 | . | . | 1.1 | 10.4 | -0.2 | . | . | .
CC(C)c1cccc(C(C)C)c1NC(=O)COC(=O)[C@H](C)NC(N)=O | 1651 | 1661 | 1569 | 7.2 | 6.1 | 5.8 | . | . | .
COc1cc(/C=C/C(=O)OCC(=O)Nc2ccc(C)cc2[N+](=O)[O-])ccc1O | 1465 | 2042 | 1635 | 24.9* | 9.1 | 15.6 | 12.5 | 8.4 | 8.2
O=[N+]([O-])c1ccc(-c2ccc(C=Nc3cccc4ccccc34)o2)cc1 | 1585 | . | . | -3.4 | 7.1 | 0.3 | . | . | .
Cc1ccc(CNC(=O)CSc2c3c(nc4ccc(Cl)cc24)CCCC3)o1 | 1885 | . | . | 16.4 | 18.8 | 13.3 | . | . | .
C(=N\C(/N=C/c1ccco1)c1ccco1)/c1ccco1 | 1592 | 1958 | 1658 | 15.0 | -1.2 | 0.8 | . | . | .
SMILES | TR-FRET SRC-2 ct | SRC1 TRFRET art | SRC3 TRFRET art | PPARg SRC-2 ag | PPARg SRC-3 ag | PPARg SRC-1 ag | PPARg SRC2 conf | PPARg SRC1 conf | PPARg SRC3 conf
CCCC1CCC(C(=O)Nn2c(C)nc3ccccc3c2=O)CC1 (stereo not drawn) | 1484 | . | . | -3.2 | 2.8 | 4.9 | . | . | .
S=c1[nH]nc(-c2cc(-c3ccco3)[nH]n2)n1-c1ccccc1 | 1917 | . | . | 18.0 | 26.8* | 6.2 | 22.8* | 16.0 | 14.5
Cc1ccc2nc(-c3cccc(NC(=O)c4ccc5c(c4)OCCO5)c3)oc2c1 | 1507 | . | . | -1.8 | -10.5 | -10.3 | . | . | .
CCOc1ccc(C(=O)CC(NCc2cccs2)C(=O)O)cc1 (stereo not drawn) | 1586 | 2000 | 1646 | 14.6 | 3.4 | 9.7 | . | . | .
COC(=O)c1ccc2nc(Nc3nc4ccc(F)cc4s3)sc2c1 | 1817 | 2480* | 1850 | 16.1 | 4.4 | 22.8* | -4.3 | -2.4 | -2.6
Cc1cc(C)c(NC(=O)CSc2nc3ccc(NC(=O)CSc4nnnn4Cc4ccccc4)cc3s2)c(C)c1 | 1906 | . | . | 23.7* | 15.2 | 9.5 | 8.9 | 9.6 | 7.6
Cc1ccc(/C=N/NC(=O)c2ccoc2C)s1 | 1445 | 1649 | 1691 | -6.0 | 1.3 | 7.6 | . | . | .
CCOC(=O)c1c(N)sc(=S)c2c1CCC2 | 2147* | . | . | 27.1* | 34.3* | 19.2* | 6.2 | 5.7 | 6.5
Oc1cc2c(cc1O)C1c3ccc(O)c(O)c3OCC1(O)C2 (stereo not drawn) | 1683 | 2256 | 1777 | 21.6 | 10.1 | 27.1* | 8.7 | 6.4 | 2.3
O=C(Nc1ccc2c(c1)OCCO2)c1cc2sccc2n1Cc1ccc(F)cc1 | 1828 | . | . | 14.5 | 12.4 | 7.4 | . | . | .
CCn1cc(SCC(=O)N2CCOCC2)c2ccccc21 | 1544 | . | . | 9.1 | 8.7 | 1.0 | . | . | .
Cc1ccc(NC(=O)C2CCCO2)cc1[N+](=O)[O-] (stereo not drawn) | 1578 | 1664 | 1588 | 7.2 | 1.5 | 1.8 | . | . | .
CCOC(=O)CSc1c(-c2cccs2)[nH]c2ccccc12 | 1827 | 1981 | 1749 | 24.7* | 13.9 | 13.3 | 32.0* | 23.1* | 18.9
